Assay [1] in a line: Nuclear factor erythroid 2-related factor 2/antioxidant responsive element (Nrf2/ARE) small molecule agonists: luciferase reporter gene qHTS assay in human keratinocytes (AID 1919969; also: nearly all actives have a fitted effect of over 35% in size; also: potency is read from the fitted curve at half-maximal effect). (In general: In a reporter assay the amount or activity of a reporter protein is the signal.)
The target of assay [2] is Gonadotropin-releasing hormone receptor (Homo sapiens) (UniProt P30968). Kind of assay: Human gonadotropin-releasing hormone receptor (GnRHR) small molecule agonists, calcium flux assay in GnRHR-HEK293 cells (AID 1920063). Also: nearly all actives have a fitted effect of over 35% in size. Also: potency is read from the fitted curve at half-maximal effect. The essentials:
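We seeded human GnRHR-expressing HEK293 cells for 18 hours, loaded them with calcium dye for an hour at 37 C, added test compounds, and recorded fluorescence intensity kinetically for three minutes.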

Assay [3] addresses KiSS-1 receptor (Homo sapiens) (UniProt Q969F8). Kind of assay: Human kisspeptin (KISS1R) small molecule agonists, calcium flux assay in KISS1R-HEK293 cells (AID 1920064; active = well fitted activation curve with a large enough effect in the repeat runs). An outline of the steps: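 Kinetic calcium assay, 1 s sampling over 3 min at Ex/Em 480/540, in HEK293 cells engineered with human KISS1R; compounds delivered in DMSO after 1 h dye loading.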
(In general: A change in cytosolic calcium serves as a functional read-out for many receptors and channels.)

Assay [4] can be described thus: G protein-coupled receptor (GPCR) small molecule agonists, calcium flux assay: HEK293 wild type cell line counter screen (AID 1920065). The essentials: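 Calcium-sensitive dye, loaded 1 h at 37 C into cells cultured 18 h, reports compound-evoked calcium release as fluorescence (Ex/Em 480/540), measured over 3 min. Agonist mode; 15-point titrations, triplicate.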
Assay [5] can be described thus: p53 small molecule agonists, cell-based qHTS assay with human liver microsomes (AID 1963577). An outline of the steps: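 Cells carrying a p53-responsive bla reporter were rested 5 h (37 C, 5% CO2) before compound transfer. Human liver microsomes plus NADPH, 0.5 mg/mL final apiece, supplied metabolism during the 16 h 37 C exposure.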
Background: Quantitative high-throughput screening tests each substance at several concentrations.

The nature of assay [6]: p53 small molecule agonists, cell-based qHTS assay with rat liver microsomes (AID 1963578). An outline of the steps:
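Fluorescence from a beta-lactamase reporter under a p53 response element was measured after cells had been incubated 16 h at 37 C with test compound and rat liver microsomes plus NADPH (0.5 mg/mL final each).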

The nature of assay [7]: p53 small molecule agonists, cell-based qHTS assay with human liver microsomes: qHTS cell viability counter screen (AID 1963579). Also: nearly all actives have a fitted effect of over 45% in size. Also: potency is read from the fitted curve at half-maximal effect. An outline of the steps:
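Seed p53RE-bla cells at 4,000 per well; incubate 5 h at 37 C; add compound, human liver microsomes and NADPH; incubate 16 h at 37 C; add CellTiter-Glo; after 30 min at room temperature, read luminescence.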

The nature of assay [8]: p53 small molecule agonists, cell-based qHTS assay: qHTS cell viability counter screen (AID 1963581). Also: nearly all actives have a fitted effect of over 45% in size. The essentials: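 Following 5 h attachment, HCT-116 p53RE-bla cells took up compound for 16 h at 37 C; the reporter was read with B/G FRET substrate (2 h RT), and viability then via CellTiter-Glo ATP luminescence.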
Assay [9] is described as follows: p53 small molecule agonists, cell-based qHTS assay (AID 1963582; active = well fitted activation curve with a large enough effect in the signal ratio in the repeat runs, not every such curve was filed as active; the % refers to the signal ratio; also: potency is read from the fitted curve at half-maximal effect). An outline of the steps:
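In this cell-based concentration-response screen, a p53 response element drives beta-lactamase; cells received DMSO-borne compounds after 5 h culture and were incubated a further 16 h before FRET substrate development.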

The target of assay [10] is 5-hydroxytryptamine receptor 2A (Homo sapiens) (UniProt P28223). Put plainly: 5-hydroxytryptamine receptor 2A (HTR2A) small molecule antagonists, cell-based qHTS assay (AID 1963586). Also: nearly all actives have a fitted effect of over 45% in size. An outline of the steps:
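Antagonist-mode intracellular calcium assay: DOI (4 nM) added after 5 min compound pre-incubation at room temperature to dye-loaded HTR2A-CHO cells. Fluorescence followed for 3 min, sampled every second.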

Assay [11] has the same target. Put plainly: 5-hydroxytryptamine receptor 2A (HTR2A) small molecule agonists, cell-based qHTS assay (AID 1963587). Also: nearly all actives have a fitted effect of over 30% in size. An outline of the steps: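 HTR2A-CHO cells, plated 18 h at 37 C/5% CO2, dye-loaded 1 h at 37 C; compounds in DMSO added by pin tool (agonist mode). Intracellular calcium flux read as kinetic fluorescence on FDSS over 2 min at 1 s intervals.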
Assay [12] deals with Muscarinic acetylcholine receptor M1 (Homo sapiens) (UniProt P11229). Kind of assay: Cholinergic receptor muscarinic 1 (CHRM1) small molecule antagonists, cell-based qHTS assay (AID 1963588). Also: nearly all actives have a fitted effect of over 40% in size. An outline of the steps:
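CHRM1-CHO calcium-flux assay, antagonist mode. Cells were seeded 18 h, dye-loaded 1 h at 37 C and given compound for 5 min at RT, then acetylcholine was added at 50nM. FDSS fluorescence was read 3 min; 15 concentrations, three runs.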

The target is the same in assay [13]. Kind of assay: Cholinergic receptor muscarinic 1 (CHRM1) small molecule agonists, cell-based qHTS assay (AID 1963589). Also: nearly all actives have a fitted effect of over 35% in size. An outline of the steps:
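Measures agonist-induced intracellular calcium rise. Stable human CHRM1 CHO line, 1 h dye load at 37 C, compounds from DMSO, kinetic fluorescence read.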

The nature of assay [14]: cAMP Responsive Elements (CRE) small molecule agonists, cell-based qHTS assay (AID 1963590). The essentials: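 A CRE-responsive beta-lactamase reporter in HEK 293T cells was used. Treatment ran 3 h at 37 C; detection used LiveBLAzer B/G FRET substrate for 2 h at room temperature.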
Assay [15] is described as follows: cAMP Responsive Elements (CRE) small molecule antagonists, cell-based qHTS assay (AID 1963591; active = well fitted inhibition curve with a large enough effect in the signal ratio in the repeat runs, not every such curve was filed as active; the % refers to the signal ratio; also: potency is read from the fitted curve at half-maximal effect). An outline of the steps:
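HEK293T cells carrying a CRE-driven beta-lactamase reporter receive compound and NKH477 (0.25 uM final) for 3 h. Fluorescence from LiveBLAzer B/G FRET substrate is read after 2 h at room temperature.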

In assay [16] the target is Beta-2 adrenergic receptor (Homo sapiens) (UniProt P07550). Kind of assay: Adrenergic beta2 receptor (ADRB2) small molecule antagonists, cell-based qHTS assay (AID 1963592). Also: series mostly up to about 92 µM; nearly all actives have a fitted effect of over 50% in size. An outline of the steps:
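Cells (CHO, stable ADRB2 overexpression) incubated 18-20hr at 37C; compounds added from DMSO; agonist mix (1nM isoproterenol, 100uM IBMX, 25uM Ro-20-1724) added; 0.5hr RT; d2-cAMP and anti-cAMP-cryptate added; 1hr RT; 665/615 nm read.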

In assay [17] the target is D(2) dopamine receptor (Homo sapiens) (UniProt P14416). Kind of assay: Dopamine D2 receptor (DRD2) small molecule agonists, cell-based qHTS assay (AID 1963594). Also: nearly all actives have a fitted effect of over 35% in size. The essentials:
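HEK293 cells stably expressing DRD2 were cultured 24 h at 37 C, then given Ro20-1724 (0.1 mM final) and compounds for 10 min at room temperature. NKH477 (200nM) was then added for 30 min. cAMP was read by HTRF.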

The target is the same in assay [18]. Kind of assay: Dopamine D2 receptor (DRD2) small molecule antagonists, cell-based qHTS assay (AID 1963595; active = well fitted inhibition curve with a large enough effect in the signal ratio in the repeat runs, with a control signal flat; the % refers to the signal ratio). The essentials:
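HTRF cAMP read-out at 665 and 620 nm emission (340 nm excitation). Antagonist mode: compounds were tested against 12 nM quinpirole in DRD2-HEK293 cells, with 200 nM NKH477 raising cAMP and 0.1 mM Ro20-1724 blocking its breakdown.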

The nature of assay [19]: p53 small molecule agonists, cell-based qHTS assay with rat liver microsomes: qHTS cell viability counter screen (AID 1963580). Also: nearly all actives have a fitted effect of over 45% in size. Also: potency is read from the fitted curve at half-maximal effect. An outline of the steps:
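In HCT-116 cells carrying a p53 response element-bla reporter, compounds were metabolically activated in situ by rat liver microsomes with NADPH over 16 h. Cell ATP content then served as the cytotoxicity measure.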

Assay [20] concerns the target Beta-2 adrenergic receptor (Homo sapiens) (UniProt P07550). Put plainly: Adrenergic beta2 receptor (ADRB2) small molecule agonists, cell-based qHTS assay (AID 1963593).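 Also: CHO cells stably overexpressing human ADRB2.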 An outline of the steps: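 CHO cells stably over-expressing ADRB2 were plated overnight at 37C, then dosed with compounds plus a stimulation mix containing 100uM IBMX and 25uM Ro-20-1724 for 0.5hr at room temperature. cAMP was measured by HTRF competition, 1hr.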

A number with no mark means an inactive call. Records with an inconclusive call do not appear. Activity calls are given as the source filed them. Unless noted, calls follow the shape of the full dose curve.

Drawing on PubChem BioAssay (Tox21), this text covers Potency for 8 compounds.

Chain of Muscarinic acetylcholine receptor M1 (Homo sapiens) (P11229 whole entry, looked up): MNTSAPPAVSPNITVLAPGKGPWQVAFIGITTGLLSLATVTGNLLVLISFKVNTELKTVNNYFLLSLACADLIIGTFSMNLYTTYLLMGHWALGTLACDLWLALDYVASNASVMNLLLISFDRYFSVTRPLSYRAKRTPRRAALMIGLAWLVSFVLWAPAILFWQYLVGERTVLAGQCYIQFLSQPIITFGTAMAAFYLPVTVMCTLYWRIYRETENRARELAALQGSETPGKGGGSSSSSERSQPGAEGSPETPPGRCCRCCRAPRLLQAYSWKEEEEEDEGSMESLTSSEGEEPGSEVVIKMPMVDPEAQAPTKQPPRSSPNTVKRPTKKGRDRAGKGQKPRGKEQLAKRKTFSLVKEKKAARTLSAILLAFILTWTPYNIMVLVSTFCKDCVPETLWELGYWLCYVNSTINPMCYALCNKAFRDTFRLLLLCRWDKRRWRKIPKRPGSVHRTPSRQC
Chain of Gonadotropin-releasing hormone receptor (Homo sapiens) (P30968 whole entry, looked up): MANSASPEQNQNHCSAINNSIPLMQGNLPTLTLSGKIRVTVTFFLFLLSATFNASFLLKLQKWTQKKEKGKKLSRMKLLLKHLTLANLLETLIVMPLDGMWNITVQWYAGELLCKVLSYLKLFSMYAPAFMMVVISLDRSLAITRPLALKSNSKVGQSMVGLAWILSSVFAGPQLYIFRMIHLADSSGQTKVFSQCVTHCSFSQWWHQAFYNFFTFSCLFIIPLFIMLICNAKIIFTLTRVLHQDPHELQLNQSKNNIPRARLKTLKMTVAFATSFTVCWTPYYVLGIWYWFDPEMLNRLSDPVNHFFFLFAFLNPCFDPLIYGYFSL
Chain of 5-hydroxytryptamine receptor 2A (Homo sapiens) (P28223 whole entry, looked up): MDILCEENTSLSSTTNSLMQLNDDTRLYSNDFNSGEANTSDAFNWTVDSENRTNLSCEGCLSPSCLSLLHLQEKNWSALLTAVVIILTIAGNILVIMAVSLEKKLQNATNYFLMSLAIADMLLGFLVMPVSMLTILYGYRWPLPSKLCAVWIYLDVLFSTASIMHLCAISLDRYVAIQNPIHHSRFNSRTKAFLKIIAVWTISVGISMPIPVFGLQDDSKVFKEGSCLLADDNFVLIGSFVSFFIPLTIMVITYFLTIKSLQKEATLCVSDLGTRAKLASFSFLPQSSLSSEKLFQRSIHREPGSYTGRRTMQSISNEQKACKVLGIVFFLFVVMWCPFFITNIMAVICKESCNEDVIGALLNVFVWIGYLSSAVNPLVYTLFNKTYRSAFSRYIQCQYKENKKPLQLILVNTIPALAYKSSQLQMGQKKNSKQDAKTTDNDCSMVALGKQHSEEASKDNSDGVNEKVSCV
Chain of KiSS-1 receptor (Homo sapiens) (Q969F8 whole entry, looked up): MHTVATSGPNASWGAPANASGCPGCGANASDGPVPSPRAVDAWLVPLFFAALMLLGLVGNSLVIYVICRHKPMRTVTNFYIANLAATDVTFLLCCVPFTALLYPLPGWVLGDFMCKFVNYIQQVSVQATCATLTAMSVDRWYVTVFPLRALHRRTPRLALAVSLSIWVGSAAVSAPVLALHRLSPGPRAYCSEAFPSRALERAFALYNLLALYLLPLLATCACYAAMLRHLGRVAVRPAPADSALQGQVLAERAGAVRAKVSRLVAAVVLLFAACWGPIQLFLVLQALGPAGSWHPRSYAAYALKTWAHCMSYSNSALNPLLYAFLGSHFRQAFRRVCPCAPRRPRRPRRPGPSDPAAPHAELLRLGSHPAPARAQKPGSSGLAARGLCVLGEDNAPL
Chain of Beta-2 adrenergic receptor (Homo sapiens) (P07550 whole entry, looked up): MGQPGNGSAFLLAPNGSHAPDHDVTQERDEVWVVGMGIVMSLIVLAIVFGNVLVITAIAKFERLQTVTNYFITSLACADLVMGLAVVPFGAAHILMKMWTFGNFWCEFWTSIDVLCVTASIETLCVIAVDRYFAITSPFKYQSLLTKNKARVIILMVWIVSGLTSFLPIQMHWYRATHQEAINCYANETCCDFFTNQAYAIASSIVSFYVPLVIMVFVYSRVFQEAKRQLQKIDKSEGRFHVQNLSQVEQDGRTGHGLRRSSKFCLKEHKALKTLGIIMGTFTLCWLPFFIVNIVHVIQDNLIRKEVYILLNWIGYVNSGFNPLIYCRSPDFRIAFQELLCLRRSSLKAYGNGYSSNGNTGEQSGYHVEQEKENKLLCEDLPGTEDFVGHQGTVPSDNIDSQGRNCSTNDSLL
Chain of D(2) dopamine receptor (Homo sapiens) (P14416 whole entry, looked up): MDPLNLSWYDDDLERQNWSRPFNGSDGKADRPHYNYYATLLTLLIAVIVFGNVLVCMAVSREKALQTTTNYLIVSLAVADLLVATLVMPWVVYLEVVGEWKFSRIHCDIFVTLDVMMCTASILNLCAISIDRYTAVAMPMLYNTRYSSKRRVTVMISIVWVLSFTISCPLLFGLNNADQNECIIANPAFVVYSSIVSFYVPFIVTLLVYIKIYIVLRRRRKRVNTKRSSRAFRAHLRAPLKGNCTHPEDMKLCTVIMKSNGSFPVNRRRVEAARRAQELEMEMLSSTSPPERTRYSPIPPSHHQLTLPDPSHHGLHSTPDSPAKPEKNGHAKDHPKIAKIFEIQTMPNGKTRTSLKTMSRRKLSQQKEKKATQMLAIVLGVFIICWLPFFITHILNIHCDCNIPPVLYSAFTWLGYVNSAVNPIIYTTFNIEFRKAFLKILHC

In the case of `CC(C)CCCCCCCOC(=O)c1ccc(C(=O)OCCCCCCCC(C)C)c(C(=O)OCCCCCCCC(C)C)c1`, the Potency is 24 µM (active) in [1] and 16 µM (active) in assay [7]. Moreover, the Potency result in assay [2], in assay [3], in [4], in [5], in assay [6] and in assay [8] was “inactive” each time. For the same compound, the Potency entry in assay [9], in assay [10], in assay [11], in [12], in assay [13] and in assay [14] was “inactive” in each case. The Potency result in assay [15], in assay [16], in assay [17] and in [18] was “inactive” each time.
For the compound `c1ccc(-c2ccc(C(c3ccccc3)n3ccnc3)cc2)cc1` (stereo not drawn), the Potency in [1] is 29.8 µM (active). Besides, the Potency result in assay [2], in [3], in [4], in assay [5], in [6] and in assay [7] was “inactive” each time. Besides, the Potency entry in [19], in assay [8], in assay [11], in [13], in [14] and in [16] was “inactive” throughout. In addition, the Potency entry in assay [20], in assay [17] and in assay [18] was “inactive” in each case.
On to `NC(=O)c1ccccc1C(N)=O`, for which the Potency in assay [1] was 68.9 µM (active); in assay [9], 45.9 µM (active). Further, the Potency result in assay [2], in assay [3], in assay [4], in assay [5], in [6] and in assay [7] was “inactive” each time. Moreover, the Potency result in assay [19], in assay [10], in [11], in assay [13], in assay [14] and in assay [15] was “inactive” in each case. In addition, the Potency result in assay [16], in assay [17] and in assay [18] was “inactive” in each case.
As to `COc1cc(Nc2c(C#N)cnc3cc(OCCCN4CCN(C)CC4)c(OC)cc23)c(Cl)cc1Cl`, the Potency result in assay [1], in [2], in assay [3], in [4], in assay [5] and in assay [6] was “inactive” throughout. Moreover, the Potency result in [7], in assay [19], in assay [11], in assay [12], in assay [13] and in [15] was “inactive” in each case. Further, the Potency result in assay [16], in assay [20], in [17] and in [18] was “inactive” throughout.
As to `COc1ccc(C(=O)c2ccc(C)cc2)c(O)c1`, the Potency in assay [1] is 31 µM (active). For the same compound, the Potency result in [2], in assay [3], in [4], in [5], in [6] and in [7] was “inactive” each time. The Potency result in assay [19], in [8], in [11], in assay [12], in assay [13] and in assay [15] was “inactive” throughout. The Potency entry in assay [16], in assay [20], in assay [17] and in [18] was “inactive” throughout.
As to `Cc1cc(O)c2c(c1)C(=O)c1cc(O)cc(O)c1C2=O`, the Potency in assay [1] was 33.6 µM (active). Also, the Potency result in assay [2], in assay [3], in [4], in assay [5], in assay [6] and in assay [7] was “inactive” in each case. For the same compound, the Potency result in assay [19], in [8], in [11], in assay [12], in [13] and in assay [16] was “inactive” each time. For the same compound, the Potency result in assay [20], in [17] and in assay [18] was “inactive” throughout.
For the compound `CCCCCCCCNC(C)C(O)c1ccc(SC(C)C)cc1` (stereo not drawn), the Potency entry in assay [1], in assay [3], in assay [4], in assay [5], in assay [6] and in assay [7] was “inactive” throughout. In addition, the Potency entry in assay [17] and in assay [18] was “inactive” in each case. In addition, the Potency was 16.9 µM (active) in assay [2], 19.9 µM (active) in [19] and 23.7 µM (active) in [15].
Regarding `Cc1cccc(O)c1N`, the Potency in assay [1] is 30.9 µM (active). Also, the Potency result in assay [2], in assay [3], in assay [4], in assay [5], in assay [6] and in [7] was “inactive” in each case. Also, the Potency result in [19], in [9], in assay [10], in assay [11], in assay [12] and in assay [13] was “inactive” throughout. In addition, the Potency entry in assay [15], in [16], in [17] and in [18] was “inactive” in each case.
